# Measured values reported in the supplement of paper PMC6411743.
# ± gives the standard deviation of the averaged measurements. The full data set covers some 6,200 targets. This sample favours those with the largest changes.
# Compound: Nc1ncnc2c1ncn2[C@@H]1O[C@H](COP(=O)(O)OP(=O)(O)NP(=O)(O)O)[C@@H](O)[C@H]1O [adenylyl imidodiphosphate]
# Test: NP40-soluble protein abundance relative to vehicle (solubility fold change) (ratio); higher = more soluble protein in presence of AMP-PNP
# Procedure, shortened: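 Jurkat crude lysate (Dounce-homogenised) was treated with eight concentrations from 0.1 to 10 mM for 10 min at room temperature, then 3 min at 37 °C. It was solubilised with 0.8% NP40 and benzonase (60 min, 4 °C) and ultracentrifuged, and the supernatant was TMT-labelled for LC-MS/MS. Intensities were vsn-normalised, and the value is the fold change against the NP40-processed vehicle per replicate, from three independent experiments.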
# Chain of UniProt P21912 (P21912 whole entry): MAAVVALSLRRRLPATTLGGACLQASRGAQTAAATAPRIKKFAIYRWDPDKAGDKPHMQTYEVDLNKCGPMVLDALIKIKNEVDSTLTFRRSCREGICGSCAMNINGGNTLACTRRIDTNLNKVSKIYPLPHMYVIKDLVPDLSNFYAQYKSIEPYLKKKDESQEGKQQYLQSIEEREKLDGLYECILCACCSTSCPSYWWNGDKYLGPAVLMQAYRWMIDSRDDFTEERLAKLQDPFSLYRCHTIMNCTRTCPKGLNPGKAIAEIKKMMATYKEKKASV
# Chain of UniProt P67936 (P67936 whole entry): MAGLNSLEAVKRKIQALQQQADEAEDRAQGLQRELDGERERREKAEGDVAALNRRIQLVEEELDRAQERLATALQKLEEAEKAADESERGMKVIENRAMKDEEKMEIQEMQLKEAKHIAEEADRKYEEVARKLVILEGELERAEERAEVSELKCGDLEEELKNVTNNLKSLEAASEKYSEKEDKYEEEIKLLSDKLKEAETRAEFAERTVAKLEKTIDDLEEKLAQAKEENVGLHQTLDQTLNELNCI
# Chain of UniProt O76071 (O76071 whole entry): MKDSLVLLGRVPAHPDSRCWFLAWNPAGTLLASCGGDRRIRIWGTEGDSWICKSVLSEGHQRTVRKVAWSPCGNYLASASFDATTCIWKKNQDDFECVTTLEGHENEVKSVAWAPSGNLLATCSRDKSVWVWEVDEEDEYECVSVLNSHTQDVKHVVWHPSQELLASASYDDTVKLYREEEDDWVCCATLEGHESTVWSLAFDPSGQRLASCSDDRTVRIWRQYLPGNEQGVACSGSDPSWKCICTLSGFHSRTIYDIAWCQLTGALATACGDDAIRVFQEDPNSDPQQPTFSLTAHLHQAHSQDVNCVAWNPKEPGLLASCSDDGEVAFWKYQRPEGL
# Chain of UniProt P43155 (P43155 whole entry): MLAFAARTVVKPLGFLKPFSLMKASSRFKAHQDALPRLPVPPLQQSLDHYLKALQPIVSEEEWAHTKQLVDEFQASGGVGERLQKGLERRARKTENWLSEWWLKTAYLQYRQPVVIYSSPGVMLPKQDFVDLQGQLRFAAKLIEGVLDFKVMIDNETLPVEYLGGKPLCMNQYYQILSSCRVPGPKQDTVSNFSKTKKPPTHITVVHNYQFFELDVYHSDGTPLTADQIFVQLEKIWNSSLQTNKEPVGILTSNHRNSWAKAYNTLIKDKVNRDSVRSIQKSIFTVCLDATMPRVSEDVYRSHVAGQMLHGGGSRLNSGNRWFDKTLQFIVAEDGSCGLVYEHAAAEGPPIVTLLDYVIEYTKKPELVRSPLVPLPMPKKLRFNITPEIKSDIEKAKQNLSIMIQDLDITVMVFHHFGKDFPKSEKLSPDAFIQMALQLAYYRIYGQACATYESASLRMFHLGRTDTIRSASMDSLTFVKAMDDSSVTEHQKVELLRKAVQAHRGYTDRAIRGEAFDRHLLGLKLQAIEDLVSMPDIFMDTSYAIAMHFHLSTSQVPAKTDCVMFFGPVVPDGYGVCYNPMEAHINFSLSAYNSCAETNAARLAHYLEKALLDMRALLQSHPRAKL
# Chain of UniProt P43686 (P43686 whole entry): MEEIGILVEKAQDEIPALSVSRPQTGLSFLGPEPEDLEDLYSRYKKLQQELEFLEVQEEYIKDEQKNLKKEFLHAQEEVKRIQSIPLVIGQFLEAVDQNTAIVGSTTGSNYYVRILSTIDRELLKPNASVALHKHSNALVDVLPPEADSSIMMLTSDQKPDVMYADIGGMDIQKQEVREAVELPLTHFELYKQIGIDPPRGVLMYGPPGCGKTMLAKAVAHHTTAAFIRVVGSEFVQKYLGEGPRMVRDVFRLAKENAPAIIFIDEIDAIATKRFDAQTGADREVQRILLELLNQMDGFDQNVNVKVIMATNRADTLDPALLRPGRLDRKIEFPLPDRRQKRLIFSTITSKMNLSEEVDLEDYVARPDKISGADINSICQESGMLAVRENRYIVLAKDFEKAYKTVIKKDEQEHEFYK
# Chain of UniProt Q12788 (Q12788 whole entry): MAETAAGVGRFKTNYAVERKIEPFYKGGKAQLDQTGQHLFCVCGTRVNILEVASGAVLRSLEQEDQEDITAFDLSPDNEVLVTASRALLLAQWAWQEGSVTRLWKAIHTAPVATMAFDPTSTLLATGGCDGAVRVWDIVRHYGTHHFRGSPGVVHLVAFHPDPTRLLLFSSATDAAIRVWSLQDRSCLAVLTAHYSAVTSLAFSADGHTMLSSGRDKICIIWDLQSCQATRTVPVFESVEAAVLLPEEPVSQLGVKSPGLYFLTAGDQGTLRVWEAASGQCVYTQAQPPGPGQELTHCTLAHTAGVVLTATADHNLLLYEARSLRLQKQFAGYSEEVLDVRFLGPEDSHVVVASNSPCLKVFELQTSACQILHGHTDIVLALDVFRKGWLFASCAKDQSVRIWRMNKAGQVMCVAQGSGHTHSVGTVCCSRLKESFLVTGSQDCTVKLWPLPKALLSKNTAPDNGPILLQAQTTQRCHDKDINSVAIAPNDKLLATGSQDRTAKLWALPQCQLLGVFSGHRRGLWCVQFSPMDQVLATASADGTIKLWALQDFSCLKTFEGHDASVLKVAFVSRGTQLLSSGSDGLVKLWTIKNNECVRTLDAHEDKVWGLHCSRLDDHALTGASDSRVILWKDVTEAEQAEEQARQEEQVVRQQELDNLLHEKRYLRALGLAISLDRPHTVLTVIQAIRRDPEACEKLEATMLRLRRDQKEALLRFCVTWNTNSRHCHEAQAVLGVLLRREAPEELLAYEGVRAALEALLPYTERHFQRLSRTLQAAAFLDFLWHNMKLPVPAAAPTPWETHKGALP
# Chain of UniProt Q13094 (Q13094 whole entry): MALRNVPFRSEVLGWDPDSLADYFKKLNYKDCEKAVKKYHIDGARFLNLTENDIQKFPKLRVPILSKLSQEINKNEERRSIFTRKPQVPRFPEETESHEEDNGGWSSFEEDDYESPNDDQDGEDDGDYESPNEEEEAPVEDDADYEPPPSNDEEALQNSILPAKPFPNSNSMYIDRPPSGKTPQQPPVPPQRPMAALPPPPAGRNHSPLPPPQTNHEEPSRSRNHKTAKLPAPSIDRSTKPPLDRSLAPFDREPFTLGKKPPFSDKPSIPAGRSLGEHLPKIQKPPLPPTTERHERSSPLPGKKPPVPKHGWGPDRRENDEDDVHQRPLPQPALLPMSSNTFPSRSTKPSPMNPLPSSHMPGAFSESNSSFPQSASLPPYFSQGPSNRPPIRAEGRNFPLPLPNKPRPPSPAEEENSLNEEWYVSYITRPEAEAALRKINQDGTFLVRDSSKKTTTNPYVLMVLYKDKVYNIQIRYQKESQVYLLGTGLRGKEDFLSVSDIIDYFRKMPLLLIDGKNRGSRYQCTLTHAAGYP
# Chain of UniProt P55160 (P55160 whole entry): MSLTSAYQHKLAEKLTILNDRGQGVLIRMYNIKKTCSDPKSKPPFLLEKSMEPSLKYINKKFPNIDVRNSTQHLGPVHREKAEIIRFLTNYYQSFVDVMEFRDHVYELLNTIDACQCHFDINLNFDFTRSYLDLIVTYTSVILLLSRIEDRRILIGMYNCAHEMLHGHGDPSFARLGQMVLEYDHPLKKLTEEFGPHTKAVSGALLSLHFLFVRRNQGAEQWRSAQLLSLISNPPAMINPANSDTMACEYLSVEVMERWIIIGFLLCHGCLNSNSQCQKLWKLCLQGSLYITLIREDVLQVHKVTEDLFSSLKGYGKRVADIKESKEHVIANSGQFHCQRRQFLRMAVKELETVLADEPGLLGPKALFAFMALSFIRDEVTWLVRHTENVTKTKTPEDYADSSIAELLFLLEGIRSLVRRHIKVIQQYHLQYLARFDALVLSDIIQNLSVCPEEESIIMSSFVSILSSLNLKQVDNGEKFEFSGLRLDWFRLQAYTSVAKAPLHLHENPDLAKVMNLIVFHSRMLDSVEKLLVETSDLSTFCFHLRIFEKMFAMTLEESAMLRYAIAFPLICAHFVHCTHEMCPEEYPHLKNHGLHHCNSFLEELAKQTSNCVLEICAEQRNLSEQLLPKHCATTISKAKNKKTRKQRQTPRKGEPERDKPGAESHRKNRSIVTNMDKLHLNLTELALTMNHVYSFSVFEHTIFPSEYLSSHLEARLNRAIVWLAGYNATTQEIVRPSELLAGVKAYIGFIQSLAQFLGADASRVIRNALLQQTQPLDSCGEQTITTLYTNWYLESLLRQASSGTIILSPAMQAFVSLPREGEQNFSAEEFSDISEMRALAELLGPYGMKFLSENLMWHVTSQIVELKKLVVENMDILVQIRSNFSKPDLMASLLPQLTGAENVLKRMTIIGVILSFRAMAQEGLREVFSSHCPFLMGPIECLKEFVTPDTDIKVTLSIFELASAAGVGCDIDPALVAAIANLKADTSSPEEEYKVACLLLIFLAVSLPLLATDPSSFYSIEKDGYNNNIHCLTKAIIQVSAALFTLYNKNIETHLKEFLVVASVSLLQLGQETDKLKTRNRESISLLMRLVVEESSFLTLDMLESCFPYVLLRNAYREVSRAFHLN
# Chain of UniProt P20248 (P20248 whole entry): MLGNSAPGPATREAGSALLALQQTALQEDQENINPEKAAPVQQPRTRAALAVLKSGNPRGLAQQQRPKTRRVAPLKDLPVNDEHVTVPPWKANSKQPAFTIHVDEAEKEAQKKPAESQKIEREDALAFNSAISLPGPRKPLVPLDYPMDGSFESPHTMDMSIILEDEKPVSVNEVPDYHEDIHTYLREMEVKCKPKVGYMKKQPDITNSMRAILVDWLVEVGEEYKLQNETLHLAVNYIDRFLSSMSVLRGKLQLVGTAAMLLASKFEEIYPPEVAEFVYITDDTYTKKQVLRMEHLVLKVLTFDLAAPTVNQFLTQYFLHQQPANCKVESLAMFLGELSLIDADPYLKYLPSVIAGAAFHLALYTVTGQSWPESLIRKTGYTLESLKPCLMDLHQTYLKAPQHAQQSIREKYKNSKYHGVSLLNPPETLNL
# Chain of UniProt P63279 (P63279 whole entry): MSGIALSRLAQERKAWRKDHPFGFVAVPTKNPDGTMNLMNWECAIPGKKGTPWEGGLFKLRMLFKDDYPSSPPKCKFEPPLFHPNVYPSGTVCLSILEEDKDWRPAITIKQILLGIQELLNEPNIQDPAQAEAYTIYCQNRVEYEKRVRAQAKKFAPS
Target,NP40-soluble protein abundance (concentration: 1mM),NP40-soluble protein abundance (concentration: 2mM),NP40-soluble protein abundance (concentration: 4mM),NP40-soluble protein abundance (concentration: 6mM),NP40-soluble protein abundance (concentration: 8mM),NP40-soluble protein abundance (concentration: 10mM)
UniProt P42285,1.006 ± 0.0056,0.982 ± 0.062,1.07 ± 0.033,1.1 ± 0.036,1.14 ± 0.068,1.13 ± 0.089
UniProt P60228,1.04 ± 0.073,1.04 ± 0.077,1.1 ± 0.11,1.18 ± 0.12,1.24 ± 0.12,1.33 ± 0.2
CCNA2 (UniProt P20248),1.03 ± 0.042,1.07 ± 0.057,1.01 ± 0.033,1.01 ± 0.028,0.975 ± 0.014,1.04 ± 0.071
LDHB (UniProt P07195),1.01 ± 0.019,0.92 ± 0.025,0.947 ± 0.02,0.973 ± 0.036,0.969 ± 0.024,0.943 ± 0.013
UniProt P05771|P05771-2,1.05 ± 0.019,1.03 ± 0.016,1.04 ± 0.029,1.04 ± 0.012,1.05 ± 0.017,1.04 ± 0.03
HNRNPH2 (UniProt P55795),0.9889 ± 0.0045,0.934 ± 0.086,0.946 ± 0.028,0.947 ± 0.023,0.9566 ± 0.0082,0.908 ± 0.019
RFX1 (UniProt P22670),1.04 ± 0.016,1.03 ± 0.015,1.03 ± 0.03,1 ± 0.033,1.01 ± 0.025,0.995 ± 0.02
SLC2A1 (UniProt P11166),1.015 ± 0.005,0.999 ± 0.042,1.02 ± 0.055,0.998 ± 0.029,1.01 ± 0.032,1.01 ± 0.053
UniProt P56282|P56282-3|P56282-2,0.973 ± 0.03,0.933 ± 0.065,0.968 ± 0.026,0.952 ± 0.036,0.942 ± 0.041,0.951 ± 0.045
UniProt P08559|P08559-3|P08559-4|P08559-2,0.979 ± 0.13,0.94 ± 0.13,0.925 ± 0.13,0.923 ± 0.17,0.95 ± 0.12,0.965 ± 0.15
PCNA (UniProt P12004),1.008 ± 0.0098,0.998 ± 0.012,0.957 ± 0.012,0.973 ± 0.015,0.951 ± 0.018,0.935 ± 0.024
UniProt O95786|O95786-2,0.996 ± 0.051,0.944 ± 0.035,0.978 ± 0.022,0.942 ± 0.017,0.967 ± 0.021,0.933 ± 0.029
UniProt P63279,0.993 ± 0.076,1.01 ± 0.076,1.01 ± 0.1,1.04 ± 0.12,1.12 ± 0.07,1.07 ± 0.066
CIAO1 (UniProt O76071),1.02 ± 0.021,0.986 ± 0.024,1.01 ± 0.053,1.01 ± 0.044,1 ± 0.021,0.978 ± 0.028
UniProt Q05519|Q05519-2,1.12 ± 0.031,1.18 ± 0.11,1.21 ± 0.088,1.26 ± 0.049,1.34 ± 0.16,1.51 ± 0.2
UniProt Q02880|Q02880-2,1.56 ± 0.036,1.63 ± 0.041,1.77 ± 0.12,1.88 ± 0.19,1.95 ± 0.18,2.01 ± 0.25
TBL3 (UniProt Q12788),1.07 ± 0.02,1.15 ± 0.05,1.21 ± 0.023,1.35 ± 0.027,1.46 ± 0.024,1.53 ± 0.075
LCP2 (UniProt Q13094),1.02 ± 0.027,1.05 ± 0.053,0.992 ± 0.034,0.98 ± 0.0097,0.955 ± 0.042,0.947 ± 0.061

Target,NP40-soluble protein abundance (concentration: 1mM),NP40-soluble protein abundance (concentration: 2mM),NP40-soluble protein abundance (concentration: 4mM),NP40-soluble protein abundance (concentration: 6mM),NP40-soluble protein abundance (concentration: 8mM),NP40-soluble protein abundance (concentration: 10mM)
GTF2F2 (UniProt P13984),1 ± 0.011,1.06 ± 0.023,1.04 ± 0.019,1.07 ± 0.018,1.07 ± 0.015,1.103 ± 0.0083
SURF6 (UniProt O75683),1.05 ± 0.056,1.12 ± 0.092,1.1 ± 0.057,1.17 ± 0.095,1.14 ± 0.12,1.22 ± 0.088
TPM4 (UniProt P67936),1.21 ± 0.19,1.42 ± 0.15,1.27 ± 0.3,1.35 ± 0.3,1.44 ± 0.047,1.24 ± 0.16
PRIM2 (UniProt P49643),0.996 ± 0.022,0.954 ± 0.018,1 ± 0.013,1.02 ± 0.044,1.02 ± 0.027,1.02 ± 0.029
UniProt Q02078-2|Q02078-4|Q02078-6|Q02078-5,1.0199 ± 0.0007,1.03 ± 0.017,1.023 ± 0.0072,0.98 ± 0.014,0.9784 ± 0.0097,0.98 ± 0.053
UniProt O96028|O96028-3|O96028-5,1.08 ± 0.034,1.16 ± 0.026,1.23 ± 0.033,1.32 ± 0.044,1.35 ± 0.03,1.47 ± 0.059
UniProt P43155|P43155-2|P43155-3,0.974 ± 0.057,0.965 ± 0.011,1 ± 0.032,1.01 ± 0.086,1.01 ± 0.061,1.01 ± 0.077
RPS3A (UniProt P61247),0.96 ± 0.052,0.931 ± 0.044,0.918 ± 0.11,0.895 ± 0.081,0.83 ± 0.057,0.947 ± 0.11
PSMB4 (UniProt P28070),0.931 ± 0.043,0.905 ± 0.048,0.918 ± 0.096,0.971 ± 0.046,0.968 ± 0.071,1 ± 0.13
HMGN2 (UniProt P05204),1.06 ± 0.04,1.15 ± 0.12,1.09 ± 0.05,1.25 ± 0.081,1.16 ± 0.21,1.54 ± 0.28
PSMD2 (UniProt Q13200),0.891 ± 0.014,0.849 ± 0.068,0.854 ± 0.074,0.858 ± 0.087,0.851 ± 0.086,0.816 ± 0.12
NCKAP1L (UniProt P55160),0.975 ± 0.021,0.905 ± 0.085,0.955 ± 0.027,0.955 ± 0.072,0.975 ± 0.046,0.914 ± 0.037
SDHB (UniProt P21912),0.976 ± 0.045,1 ± 0.056,0.987 ± 0.063,1.03 ± 0.079,1.02 ± 0.075,1.04 ± 0.052
P0DN76|Q01081 (UniProt Q01081+P0DN76),1.04 ± 0.065,1.06 ± 0.083,1.12 ± 0.05,1.29 ± 0.099,1.47 ± 0.18,1.51 ± 0.18
PSMC4 (UniProt P43686),0.906 ± 0.041,0.921 ± 0.06,0.885 ± 0.08,0.871 ± 0.079,0.866 ± 0.082,0.859 ± 0.1
UniProt P49005|F8W8R3,0.977 ± 0.021,0.947 ± 0.059,0.973 ± 0.027,0.929 ± 0.011,0.9339 ± 0.0057,0.925 ± 0.037
UniProt P54136|P54136-2,0.957 ± 0.051,0.888 ± 0.14,0.92 ± 0.1,0.92 ± 0.097,0.945 ± 0.13,0.894 ± 0.16
